The values below come from PubChem BioAssay (NCATS).

Molecules are shown by their SMILES. Where “and” joins values, the source holds several entries; their conditions need not be identical. Identical values can stand only once. Results filed as inconclusive are left out. Values without a mark were called inactive. Calls of active or inactive are those of the source. Unless noted, calls come from the whole dose curve; as a rule, active = well fitted curve in the direction sought with a large enough effect; inconclusive = small, poorly fitted or top-dose-only effect, or another doubt; inactive = no such curve, though single readings can be large; an effect the other way counts as inactive or inconclusive.

The nature of assay [1]: Cell Viability - LYMP2-023 (AID 975).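 For activity change, negative = cytotoxicity: cellular ATP measured by luciferase luminescence as viability proxy; plate controls were DMSO only for no effect and 92 µM tetraoctylammonium bromide control for full effect.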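 Note: cells exposed to compound for 24 hours at 37 °C; nearly all actives have a fitted effect of over 55% in size.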 Note: potency is the fitted concentration of half-maximal effect. The method, boiled down: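 Intracellular ATP, read by CellTiter-Glo luminescence, reports viability after 24 hr compound exposure at 37 C. 2500 lymphoblastoid cells/well (LYMP2-023) seeded 5 hr beforehand; Hill fits give AC50; positive control tetraoctylammonium bromide.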
A short description of assay [2]: Cell Viability - LYMP2-025 (AID 976).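 Note: plate controls were DMSO only for no effect and tetraoctylammonium bromide control for full effect.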 In outline: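 Cytotoxicity read as loss of intracellular ATP (luciferase luminescence) after 24 h compound treatment at 37 C. Uses LYMP2-025 lymphoblastoid cells in 1536-well format; Hill-equation modelling gives AC50; tetraoctylammonium bromide as positive control.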
Assay [3] in a line: Cell Viability - LYMP2-008 (AID 980). Note: nearly all actives have a fitted effect of over 60% in size. Note: potency is the fitted concentration of half-maximal effect. The method, boiled down:
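Cytotoxicity determined from ATP-dependent luciferase luminescence (CellTiter-Glo) following 24 h compound exposure of human lymphoblastoid LYMP2-008 cells at 37 C. Concentration-response data fitted to the Hill equation to give AC50.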

Assay [4] can be described thus: Cell Viability - LYMP1-002 - Assay at 40 hr (AID 994).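 Note: 0% = DMSO only and full inhibition = 92 µM tetraoctylammonium bromide; nearly all actives have a fitted effect of over 60% in size.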 The method, boiled down: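 Cytotoxicity was read as loss of cellular ATP (CellTiter-Glo luminescence) after 40 hr compound exposure at 37 C of 2500 LYMP1-002 lymphoblastoid cells per well. Concentration-response data were fitted with the standard Hill equation to give AC50.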
Assay [5] has as its target Estrogen receptor (Homo sapiens) (UniProt P03372). In words: qHTS assay for small molecule antagonists of estrogen receptor alpha signaling (AID 588513; active = well fitted curve in the direction sought with a large enough effect in the signal ratio, with a control signal flat, not every such curve was filed as active; the % refers to the signal ratio; note: % is set by controls: 0 for no effect and ±100 for the full control effect). In outline:
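Beta-lactamase reporter, antagonist mode, HEK 293 GripTite cells; 0.5nM E2 stimulus, 18 h, 37 C; CCF4 dye 2 h RT; fluorescence. IC50 and efficacy from Hill fits, normalized to E2 and DMSO.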
Background: In qHTS, concentration-response curves come from the screen itself.

Assay [6] has the same target. As to the kind of experiment: qHTS assay for small molecule agonists of estrogen receptor alpha signaling (AID 588514; calls by dose curve;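 note: 0% = vehicle only and 100% = reference agonist; nearly all actives have a fitted effect of over 70% in size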). The method, boiled down: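 EC50 and efficacy came from Hill fits of beta-lactamase reporter signal (CCF4 dye, 2 h at room temperature) scaled between DMSO and 20 nM 17-beta-estradiol. Agonist mode: HEK293 ER-alpha-UAS-bla cells in charcoal/dextran-stripped serum medium, 18 h compound exposure at 37 C.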

Assay [7] has as its target Glucocorticoid receptor (Homo sapiens) (UniProt P04150). As to the kind of experiment: qHTS assay for small molecule antagonists of glucocorticoid receptor signaling (AID 588533; active = well fitted inhibition curve with a large enough effect in the signal ratio, with a control signal flat, not every such curve was filed as active; the % refers to the signal ratio;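 note: cells stimulated with 2 nM dexamethasone as agonist; % is set by controls: 0 for no effect and ±100 for the full control effect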). The method, boiled down: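 Antagonist-mode qHTS: compound titrations added to GRE-bla HeLa cells, then dexamethasone 2 nM final; 18 h, 37 C. CCF4 FRET fluorescence normalized to dexamethasone and DMSO; IC50 from Hill fit.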

Assay [8] is described as follows: qHTS assay to identify small molecules that stimulate interleukin-8 (IL-8) secretion (AID 651758; active = well fitted activation curve with a large enough effect in the signal ratio; the % refers to the signal ratio; note: 0% is about no effect). The method, boiled down:
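Compounds are added to THP-1 cells (2000 per well) and left 16 hrs at 37 C. A labeled anti-IL-8 antibody pair is then added, and IL-8 secretion is measured by time-resolved FRET after 1-3 hrs at room temperature.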

A short description of assay [9]: qHTS assay for small molecule antagonists of the retinoid-related orphan receptor gamma (ROR-gamma) signaling pathway - cell viability counter screen (AID 720652; active = well fitted curve in the direction sought with a large enough effect in the repeat runs; an effect the other way counts as inactive or inconclusive;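 note: compound exposure lasted 16 hr before ATP read; % is set by controls: 0 for no effect and ±100 for the full control effect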). The method, boiled down: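 Cytotoxicity counter screen: intracellular ATP (CellTiter-Glo luminescence) measured in the doxycycline-induced CHO RORE-luciferase reporter line after 16 hr compound exposure at 37 C, 5% CO2.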

Assay [10] can be described thus: Cell Viability - Mesenchymal (AID 546).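 Note: cells exposed to compound for 40 hours before reading; 0% = DMSO only and -100% = 100 µM tamoxifen.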 The settings on record: mesenchymal cells viability, qHTS; activity change, negative = cytotoxicity: at 91.7 µM (top of the series). The method, boiled down:
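Human renal mesenchymal cells (glomerulus-derived), 1000 cells/well, 5 hr 37 °C pre-incubation; compound 40 hr, 37 °C; CellTiter-Glo, 20 min RT; luminescence; AC50 via Hill equation.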

A short description of assay [11]: Cell Viability - LYMP1-003 - Assay at 40 hr (AID 964). Note: % is set by controls: 0 for no effect and ±100 for the full control effect; nearly all actives have a fitted effect of over 60% in size. In outline:
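Viability is taken as cellular ATP, read by CellTiter-Glo luminescence after 40 h of compound exposure at 37 C. Cells: human lymphoblastoid line LYMP1-003 at 2500/well; AC50 values derived by Hill-equation fitting of concentration-response data.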

Assay [12] in a line: Cell Viability - LYMP2-026 (AID 989). Note: % is set by controls: 0 for no effect and ±100 for the full control effect; nearly all actives have a fitted effect of over 50% in size. In outline: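 Cytotoxicity read as ATP-dependent luminescence (CellTiter-Glo, 30 min room temperature) after 24 h compound treatment at 37 C. LYMP2-026 lymphoblastoid line seeded at 2500 cells/well; AC50 derived by standard Hill equation.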
The target in assay [13] is Peroxisome proliferator-activated receptor gamma (Homo sapiens) (UniProt P37231). As to the kind of experiment: qHTS assay for small molecule antagonists of peroxisome proliferator-activated receptor gamma signaling (AID 588537; active = well fitted inhibition curve with a large enough effect in the signal ratio, with a control signal flat, not every such curve was filed as active; the % refers to the signal ratio;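 note: reporter cells co-stimulated with 50 nM rosiglitazone agonist during compound treatment; % of control where 0% means no effect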). The method, boiled down: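 Fluorescence at 460 and 530 nm (405 nm excitation) reported beta-lactamase cleavage of CCF4 after 2 h room-temperature loading. HEK293 reporter cells in 1% charcoal/dextran-treated FBS had received compound and rosiglitazone for 16 h.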
Sequence of Peroxisome proliferator-activated receptor gamma (Homo sapiens) (P37231 whole entry, looked up): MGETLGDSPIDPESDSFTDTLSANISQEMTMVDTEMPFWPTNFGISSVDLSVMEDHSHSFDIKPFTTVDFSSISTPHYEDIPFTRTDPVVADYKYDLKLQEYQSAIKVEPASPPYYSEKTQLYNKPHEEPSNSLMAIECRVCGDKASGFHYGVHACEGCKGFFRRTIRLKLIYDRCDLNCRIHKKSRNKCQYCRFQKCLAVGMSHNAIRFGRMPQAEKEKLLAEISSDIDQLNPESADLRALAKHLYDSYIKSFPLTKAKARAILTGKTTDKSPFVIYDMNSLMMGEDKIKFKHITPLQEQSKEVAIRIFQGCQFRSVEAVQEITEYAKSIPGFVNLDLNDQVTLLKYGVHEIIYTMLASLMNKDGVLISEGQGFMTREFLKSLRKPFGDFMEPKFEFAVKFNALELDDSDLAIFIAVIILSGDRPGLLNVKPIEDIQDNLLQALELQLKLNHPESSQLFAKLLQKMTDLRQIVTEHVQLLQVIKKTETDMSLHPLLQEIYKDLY

Assay [14] has as its target Retinoic acid receptor RXR-alpha (Homo sapiens) (UniProt P19793). As to the kind of experiment: qHTS assay for small molecule agonists of retinoid X receptor alpha signaling (AID 588544; calls by dose curve;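 note: 0% = DMSO basal wells and 100% = reference agonist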).
The target in assay [15] is Thyroid hormone receptor beta (Homo sapiens) (UniProt P10828). In words: qHTS assay for small molecule antagonists of thyroid hormone receptor beta signaling (AID 588547; active = well fitted inhibition curve with a large enough effect in the signal ratio, with a control signal flat, not every such curve was filed as active; the % refers to the signal ratio;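 note: cells stimulated with 0.4 nM T3 agonist during compound exposure; % is set by controls: 0 for no effect and ±100 for the full control effect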). The note with it: TR-UAS-bla HEK293, beta-lactamase ratio, antagonist mode, 18 h. The method, boiled down:
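TR-UAS-bla GripTite HEK293 cells in 2% charcoal/dextran FBS medium; compounds 0.59 nM to 92 uM with T3 at 0.4nM final, 18 h at 37 C. Beta-lactamase read by CCF4 fluorescence (460/530 nm); Hill fits gave IC50 and efficacy.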

Assay [16] addresses Mitogen-activated protein kinase 10 (Mus musculus) (UniProt Q61831). As to the kind of experiment: JNK3 AlphaScreen Assay (AID 530; active = well fitted curve in either direction with a large enough effect, not every such curve was filed as active). The method, boiled down:
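Activity was read by AlphaScreen after JNK3-containing HepG2 lysate (cytokine pre-activated) phosphorylated biotinylated GST-cJun with 10 uM ATP at room temperature. Phospho-Ser73 cJun antibody with Protein-A acceptor beads provided detection.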
A general note: Bead proximity is the source of the signal in Alpha formats.

Assay [17] in a line: Cell Viability - LYMP2-024 (AID 988).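 For activity change, negative = cytotoxicity: plate controls were DMSO only for no effect and 92 µM tetraoctylammonium bromide for full effect.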 Note: nearly all actives have a fitted effect of over 60% in size. Note: potency is the fitted concentration of half-maximal effect. In outline: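 Cytotoxicity was taken as a decrease in ATP (CellTiter-Glo luminescence) after 24 hr compound exposure at 37 C of LYMP2-024 lymphoblastoid cells, 2500 cells/well. Concentration-response data were fitted to the Hill equation to give AC50.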
The target in assay [18] is Bile acid receptor (Homo sapiens) (UniProt Q96RI1). In words: qHTS assay for small molecule antagonists of farnesoid X receptor signaling (AID 588526; calls by dose curve; note: % is set by controls: 0 for no effect and ±100 for the full control effect). The method, boiled down:
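Antagonist mode: titrated compounds tested against chenodeoxycholic acid stimulation (normalized to 50 uM CDCA and DMSO) in GeneBLAzer HEK293T cells for 16 h. Beta-lactamase read by CCF4 fluorescence; IC50 from Hill fits.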

Assay [19] addresses Glucocorticoid receptor (Homo sapiens) (UniProt P04150). In words: qHTS assay for small molecule agonists of glucocorticoid receptor signaling (AID 588532; active = well fitted curve in the direction sought with a large enough effect in the signal ratio, with a control signal flat; the % refers to the signal ratio;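 note: 100% = dexamethasone at 0.1 µM and 0% = DMSO only wells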). The settings on record: HeLa MMTV-bla, beta-lactamase ratio, agonist, 18 h; active compounds read high; percent of dexamethasone control, DMSO zero. In outline:
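Cells were plated and rested 3-5 h at 37 C, compounds were added in titration and incubated 18 h, then CCF4 substrate was loaded for 2 h at RT before reading blue/green fluorescence. EC50 came from Hill-equation fitting.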

A short description of assay [20]: Cell Viability - LYMP2-006 (AID 978). Note: potency is the fitted concentration of half-maximal effect. In outline:
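qHTS, 1536-well; 2500 cells/well, 5 hr 37 C; cpd 24 hr 37 C; CellTiter-Glo 30 min RT; luminescence. Tetraoctylammonium bromide pos. ctrl. AC50 via Hill eqn.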

Sequence of Glucocorticoid receptor (Homo sapiens) (P04150 whole entry, looked up): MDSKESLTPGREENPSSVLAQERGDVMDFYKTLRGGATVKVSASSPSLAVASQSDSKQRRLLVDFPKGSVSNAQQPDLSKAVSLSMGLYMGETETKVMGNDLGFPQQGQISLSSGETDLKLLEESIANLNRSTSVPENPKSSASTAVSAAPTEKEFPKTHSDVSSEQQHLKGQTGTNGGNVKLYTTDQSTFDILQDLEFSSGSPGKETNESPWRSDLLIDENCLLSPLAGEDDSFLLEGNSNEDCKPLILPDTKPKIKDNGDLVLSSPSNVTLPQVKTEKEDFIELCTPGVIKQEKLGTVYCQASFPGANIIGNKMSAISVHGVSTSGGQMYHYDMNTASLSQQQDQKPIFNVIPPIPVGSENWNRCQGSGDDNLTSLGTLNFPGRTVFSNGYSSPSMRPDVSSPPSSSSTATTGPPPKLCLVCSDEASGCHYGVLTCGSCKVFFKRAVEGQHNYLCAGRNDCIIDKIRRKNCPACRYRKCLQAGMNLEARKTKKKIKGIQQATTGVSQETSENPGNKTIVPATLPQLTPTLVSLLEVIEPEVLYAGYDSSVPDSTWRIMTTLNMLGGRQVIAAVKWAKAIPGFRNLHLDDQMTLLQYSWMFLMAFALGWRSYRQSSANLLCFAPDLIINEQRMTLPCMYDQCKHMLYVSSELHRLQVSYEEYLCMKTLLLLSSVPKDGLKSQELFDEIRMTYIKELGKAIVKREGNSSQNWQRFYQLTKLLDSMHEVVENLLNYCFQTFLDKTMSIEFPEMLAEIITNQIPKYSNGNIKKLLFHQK
Sequence of Thyroid hormone receptor beta (Homo sapiens) (P10828 whole entry, looked up): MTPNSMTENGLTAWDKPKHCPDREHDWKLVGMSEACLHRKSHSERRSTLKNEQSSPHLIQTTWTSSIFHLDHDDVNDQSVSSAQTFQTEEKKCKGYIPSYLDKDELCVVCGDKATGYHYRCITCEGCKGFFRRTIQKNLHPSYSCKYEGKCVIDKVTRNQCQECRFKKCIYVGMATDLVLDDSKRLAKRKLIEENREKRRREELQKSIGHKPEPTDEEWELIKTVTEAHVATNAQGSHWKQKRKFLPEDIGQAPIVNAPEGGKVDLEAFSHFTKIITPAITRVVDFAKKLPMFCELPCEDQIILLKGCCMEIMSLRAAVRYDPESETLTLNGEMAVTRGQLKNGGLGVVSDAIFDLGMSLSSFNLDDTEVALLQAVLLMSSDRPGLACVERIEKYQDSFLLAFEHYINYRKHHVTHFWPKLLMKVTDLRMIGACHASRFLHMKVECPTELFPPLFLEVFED
Sequence of Estrogen receptor (Homo sapiens) (P03372 whole entry, looked up): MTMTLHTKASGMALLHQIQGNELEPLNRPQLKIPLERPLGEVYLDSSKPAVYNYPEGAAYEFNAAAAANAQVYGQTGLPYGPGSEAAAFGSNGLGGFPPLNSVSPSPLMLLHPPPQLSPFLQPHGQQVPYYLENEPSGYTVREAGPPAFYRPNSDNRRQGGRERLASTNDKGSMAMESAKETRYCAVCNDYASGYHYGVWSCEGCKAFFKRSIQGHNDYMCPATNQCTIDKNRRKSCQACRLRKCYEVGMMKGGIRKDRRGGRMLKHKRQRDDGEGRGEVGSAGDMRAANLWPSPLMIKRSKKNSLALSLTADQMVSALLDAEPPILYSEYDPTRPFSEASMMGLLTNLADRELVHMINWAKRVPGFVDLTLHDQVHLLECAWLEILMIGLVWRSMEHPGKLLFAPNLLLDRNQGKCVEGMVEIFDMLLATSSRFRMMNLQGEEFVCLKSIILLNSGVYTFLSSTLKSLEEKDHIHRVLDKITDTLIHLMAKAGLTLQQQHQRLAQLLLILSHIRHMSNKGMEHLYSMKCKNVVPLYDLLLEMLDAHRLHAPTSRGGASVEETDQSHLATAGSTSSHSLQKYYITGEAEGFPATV
Sequence of Retinoic acid receptor RXR-alpha (Homo sapiens) (P19793 whole entry, looked up): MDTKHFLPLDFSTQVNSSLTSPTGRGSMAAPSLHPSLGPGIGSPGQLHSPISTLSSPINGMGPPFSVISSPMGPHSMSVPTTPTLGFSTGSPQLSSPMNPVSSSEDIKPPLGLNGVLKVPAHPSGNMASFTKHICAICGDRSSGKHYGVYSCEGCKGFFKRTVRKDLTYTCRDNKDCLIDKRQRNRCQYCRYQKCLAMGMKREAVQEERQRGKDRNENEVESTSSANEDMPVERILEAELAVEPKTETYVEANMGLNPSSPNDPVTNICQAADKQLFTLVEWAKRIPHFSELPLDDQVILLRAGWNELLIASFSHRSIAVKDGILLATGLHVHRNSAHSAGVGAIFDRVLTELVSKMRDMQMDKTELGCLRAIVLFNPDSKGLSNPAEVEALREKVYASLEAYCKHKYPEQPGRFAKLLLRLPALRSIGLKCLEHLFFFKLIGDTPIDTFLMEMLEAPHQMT
Sequence of Bile acid receptor (Homo sapiens) (Q96RI1 whole entry, looked up): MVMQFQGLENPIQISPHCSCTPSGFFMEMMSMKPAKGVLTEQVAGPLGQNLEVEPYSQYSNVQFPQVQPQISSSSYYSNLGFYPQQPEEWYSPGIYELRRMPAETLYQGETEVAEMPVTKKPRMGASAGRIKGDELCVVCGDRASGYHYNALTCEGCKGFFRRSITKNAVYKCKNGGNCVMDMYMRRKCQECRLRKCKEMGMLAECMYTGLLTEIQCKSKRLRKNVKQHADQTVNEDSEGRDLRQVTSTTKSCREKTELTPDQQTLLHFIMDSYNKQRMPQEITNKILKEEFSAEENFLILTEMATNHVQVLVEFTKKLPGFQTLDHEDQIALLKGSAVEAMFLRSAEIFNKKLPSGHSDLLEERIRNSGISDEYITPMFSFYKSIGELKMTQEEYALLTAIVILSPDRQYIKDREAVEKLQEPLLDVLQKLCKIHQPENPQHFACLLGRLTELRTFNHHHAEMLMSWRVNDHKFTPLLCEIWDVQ

Consider `c1ccc2ncccc2c1`, for which the Potency result in assay [1], in [2], in assay [3], in assay [4], in assay [6] and in assay [7] was “inactive” in each case. Besides, the Potency entry in assay [8] and in assay [9] was “inactive” in each case. The call in assay [5] was inactive.
As to `OC1CCCCC1`, the Potency entry in assay [10], in assay [11], in assay [1], in [12], in assay [4] and in [6] was “inactive” in each case. Besides, the Potency entry in [13], in assay [14] and in [8] was “inactive” each time. For the same compound, the compound was classed as inactive in assay [5]. For the same compound, the activity change % (negative = inhibition) in assay [15] was 4.86%.
On to `COc1ccc([N+](=O)[O-])cc1N`, for which the Potency entry in assay [16], in assay [10], in [2], in [3], in [17] and in assay [12] was “inactive” throughout. The Potency entry in assay [4], in assay [6], in assay [18], in [7], in [14] and in assay [9] was “inactive” each time. Also, in assay [5], the call was inactive. For the same compound, the activation in [19] is 2.11% and 1.38%. For the same compound, in assay [15], the activity change % (negative = inhibition) is -27.9%.
Consider `c1c[nH]cn1`, for which the Potency entry in [10], in [11], in assay [1], in [2], in [20] and in assay [17] was “inactive” each time. For the same compound, the Potency result in [12], in assay [4], in assay [6], in [7], in assay [8] and in assay [9] was “inactive” each time. Moreover, in [5], the compound was called inactive. For the same compound, in assay [15], the activity change % (negative = inhibition) was -11.5%.
Turning to `Cc1ccc(S(N)(=O)=O)cc1`, the Potency result in [10], in assay [1], in [20], in assay [3], in [17] and in assay [12] was “inactive” in each case. The Potency result in [18], in assay [7], in assay [13] and in assay [8] was “inactive” each time. For the same compound, the activity change % (negative = inhibition) in [15] was 17.3% and -1.91%.
`c1cc2c3c(c1)ccc1cccc(c13)C2`: the Potency result in assay [10], in assay [11], in assay [1], in assay [20], in assay [3] and in [17] was “inactive” in each case. Further, the Potency result in assay [12], in assay [4], in [14], in assay [8] and in assay [9] was “inactive” throughout.
On to `C=C1CC[C@H](O)C/C1=C/C=C1\CCC[C@]2(C)[C@@H]([C@H](C)CCCC(C)C)CC[C@@H]12`, for which the Potency result in [16] is “inactive”. Besides, in assay [10], the activity change, negative = cytotoxicity was -102% (active). Also, the Potency was 50.1 µM (active) in [1], 50.1 µM (active) in assay [3] and 39.8 µM (active) in assay [17]. In assay [19], the activation is -3.67%.
`Brc1cc(Br)c(Oc2cc(Br)c(Br)cc2Br)cc1Br`: the Potency result in [11], in assay [2], in assay [20], in assay [17], in assay [12] and in assay [9] was “inactive” each time. In assay [5], the call was inactive. Further, the activity change % (negative = inhibition) in [15] was 17.2%.
With `O=C1c2ccccc2C(=O)C1(O)O`, the Potency result in [16], in [10], in assay [1], in [20], in assay [3] and in assay [4] was “inactive” throughout. In assay [6], the Potency result is “inactive”. In addition, the call in [5] was inactive. In assay [15], the activity change % (negative = inhibition) is -4.45%.
Turning to `CC(C)(C)C(=O)C1C(=O)c2ccccc2C1=O`, the Potency result in assay [11], in [2], in assay [17], in assay [12], in assay [6] and in assay [8] was “inactive” throughout. In assay [5], the compound was called inactive. The activation in assay [19] was -3.45%.
Turning to `C/C=C1/C(=O)C[C@H]2[C@@H]3CCC4=CC(=O)CC[C@]4(C)[C@H]3CC[C@]12C`, the Potency result in [16] is “inactive”. Further, the Potency in assay [20] and in assay [3] was 50.1 µM (active) throughout.
